# Bioassay records as filed in PubChem.
# This is a sample that favours compounds with a hit; in the whole collection about 4.2% have one here.
# TIM10 inh: growth inhibitors of isogenic TIM10 control yeast, primary screen, counter-screen for tim10-1 yeast inhibitor project, luminescence, uHTS. S. cerevisiae TIM10 strain growth, BacTiter-Glo luminescence, 24 h. AID 463195, 2010. actives 1.4% (n = 330,000). inhibition, % at 10 µM;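 active = inhibition of 40% or more at the single tested concentration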;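 note: wild-type TIM10 isogenic control strain grown at permissive 25 °C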
# PfHsp90 set2: growth inhibition of PfHsp90-expressing yeast, primary screen, antimalarial PfHsp90 inhibitor project, S. cerevisiae, BacTiter-Glo luminescence, single point, set 2. BacTiter-Glo ATP, 48 h; yeast lacking PDR1 and PDR3 efflux regulators. inhibition, % at 9.4 µM. actives 0.32% (n = 310,000). AID 504621, 2011;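 active = every replicate shows inhibition above about 80%, whatever the replicate mean, limit read from the data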;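 note: 0% = DMSO neutral controls and 100% = 20 µM radicicol positive controls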
# NALP1 inh: NALP1 inflammasome inhibitors in reconstituted yeast, colorimetric, S. cerevisiae, triplicate retest | S. cerevisiae NALP1/ASC/caspase-1 growth, X-gal OD620, 72 h | inhibition, % at 10 µM | actives 0.61% (n = 280,000); in the data active = inhibition mostly above about 24%, no sharp cut-off; inactive = mostly below about 32%
# tim10-1 inh: growth inhibitors of tim10-1 mutant yeast, primary screen, luminescence, uHTS. S. cerevisiae tim10-1 ts strain growth, BacTiter-Glo, 24 h. inhibition, % at 20 µM. actives 2.2% (n = 330,000);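 active = inhibition of at least 40%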;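 note: mutant grown at 25 °C; 0% = DMSO wells with yeast and 100% = wells holding no yeast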
# NLRP3 yeast inh: NALP3 inflammasome inhibitors in reconstituted yeast, primary screen, luminescence, uHTS. inhibition, % at 10 µM. AID 2825, 2010. Yeast reconstituted NLRP3/ASC/caspase-1, beta-gal luminescence, 24 h. actives 0.39% (n = 330,000);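 active = inhibition of 50% or more; inactive = inhibition below 50%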;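 note: plate controls were induced DMSO wells for no effect and uninduced yeast grown without galactose for full effect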
# tim23-1 inh: growth inhibitors of tim23-1 mutant yeast, primary screen, luminescence, uHTS; S. cerevisiae tim23-1 growth, BacTiter-Glo luminescence, 24 h; inhibition, % at 20 µM; actives 1.3% (n = 330,000); AID 463212, 2010;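 active = growth inhibition of the mutant yeast at or above 50%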;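 note: temperature-sensitive mutant grown at 25 °C; plate controls were DMSO-treated mutant yeast for no effect and medium wells lacking yeast for full effect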
# NALP3 yeast conf: NALP3 inhibitors retested in yeast, confirmation, luminescence, single concentration. shares compounds with NLRP3 yeast inh. yeast expressing human NALP3. inhibition, % at 10 µM. actives 81% (n = 1,300). AID 435006, 2010; in the data active = inhibition above about 48%
# Casp1 ASC ctr: CASP1-PYCARD signaling inhibition in yeast, confirmatory test, counterassay for NLRP3 inhibitor program, one-dose; shares compounds with NLRP3 yeast inh; yeast expressing Caspase-1-ASC, luminescence counter screen; inhibition, % at 10 µM; actives 66% (n = 1,000); AID 488784, 2010
# NALP3 retest: NALP3 inhibitors in yeast, repeat test, confirmation, luminescence, single concentration, retest; inhibition, % at 10 µM; AID 488794, 2010; shares compounds with NLRP3 yeast inh; actives 53% (n = 1,000); yeast expressing human NALP3, luminescence read-out
# tim10-1 confirm: growth inhibitors of tim10-1 mutant yeast, confirmation, single concentration, luminescence, S. cerevisiae. shares compounds with tim10-1 inh. S. cerevisiae tim10-1 ts strain growth, BacTiter-Glo, 24 h. inhibition, % at 20 µM. actives 56% (n = 7,400);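 active = inhibition of yeast growth at or above a set limit in either of two repeat tests at 20 µM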;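 note: tim10-1 mutant grown at permissive 25 °C to find synthetic lethal compounds; 0% = DMSO yeast wells and 100% = medium wells without yeast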
# The depositor's hits bear a star; / = no result shown; ! = a repeat was not active. Cut-off read from the data, not from the text of the source, unless noted: active = inhibition above about 50%; inactive = the rest.
SMILES,TIM10 inh,PfHsp90 set2,NALP1 inh,tim10-1 inh,NLRP3 yeast inh,tim23-1 inh,NALP3 yeast conf,Casp1 ASC ctr,NALP3 retest,others
NC(=NCCCCCCN=C(N)/N=C(\N)Nc1ccc(Cl)cc1)/N=C(\N)Nc1ccc(Cl)cc1,-229,51,21,66*,69*,23,74*,61*,52*,tim10-1 confirm=41*!
CSc1ncccc1C(=O)Nc1nc(C(C)(C)C)cs1,18,-11,6,11,39,44,/,/,/,
CCCCCCCCCCCCOC(=O)C[N+](C)(C)C,-41,/,/,30,54*,19,46,59*,52*,
CSc1nc2ccc(NC(=O)c3ccco3)cc2s1,-38,13,39,-71,51*,21,58*,56*,54*,
COc1ccc(C(=O)NNC(=S)NC(=O)c2cccs2)cc1,3,23,-12,4,56*,28,71*,27,44,
CN(C)C=NC(=O)c1ccc(N2CCN(c3ncc(C(F)(F)F)cc3Cl)CC2)cc1,-3,-5,19,6,11,-2,/,/,/,
COc1ccc(-n2c(-c3ccc(Cl)cc3)c[nH]c2=S)cc1,-4,-4,-19,23,57*,19,80*,51*,38,
O=C(Nc1nccs1)c1cc2c(s1)-c1ccccc1OC2,22,26,16,59*,54*,25,67*,14,18,tim10-1 confirm=5
COc1cccc(OC)c1OCCNCCO,-3,-7,16,16,4,9,/,/,/,
O=C(c1ccccc1)n1ccc(-c2cnc(-c3ccccc3)s2)n1,0,-12,4,-10,62*,10,60*,25,10,
O=S(=O)(c1ccc(Cl)s1)N1CCN(Cc2ccccc2)CC1,-2,-41,4,24,32,27,/,/,/,
CCCCCCCCCCCCCCCC[N+](C)(C)CC,25,108*,/,79*,65*,22,64*,62*,68*,tim10-1 confirm=-102
CO/N=C(\Cn1ncc(N2CCCC2)c(Cl)c1=O)c1ccc(Cl)cc1,-29,4,22,12,70*,28,73*,75*,60*,
Clc1ccc(/C=C/c2nc3ccccc3[nH]2)cc1,37,59,-8,7,54*,46,77*,54*,71*,
Cc1cc(N2CCC(C)CC2)n2nc(C)c(-c3ccccc3)c2n1,38,1,21,26,-3,10,/,/,/,
COc1ccc(NC(=O)c2ccc3c(c2)N(C)CCS3)cc1,-6,-25,16,4,31,9,/,/,/,
Cc1nnc(SCC(=O)N2CCC(c3noc4ccc(F)cc34)CC2)s1,37,/,4,34,12,48,/,/,/,
CN(C)c1cc2c(c(N(C)C)c1)C(=O)c1ccccc1C2=O,17,11,0,44*,52*,24,48,51*,50,tim10-1 confirm=34*
Cc1cccc(C(=O)NNC(=S)NC(=O)c2ccccc2)c1,0,13,/,17,39,8,/,/,/,
N/C(=N\OC(=O)c1cccc(Br)c1)c1ccc(Br)cc1,4,-31,4,-31,17,13,/,/,/,
Cc1cc2c(cc1C)CSC(c1ccccc1O)SC2,34,-40,20,62*,59*,39,64*,63*,55*,tim10-1 confirm=35*
